Measurements reported in PubChem BioAssay (NCATS).
Inconclusive results are not listed. The source made the active and inactive calls. Calls come from the whole dose curve; as a rule, active = well fitted inhibition curve with a large enough effect; inconclusive = small, poorly fitted or top-dose-only effect; inactive = flat fitted curve, though single readings scatter.

test system: CP247; assay: qHTS profiling for inhibitors of Plasmodium falciparum proliferation (AID 504749); note: nearly all actives have a fitted effect of over 60% in size;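 for activity, negative = inhibition: 0% = DMSO vehicle and full inhibition = artemisinin control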; conditions: P. falciparum in erythrocytes, SYBR Green DNA, 72 h; series mostly up to 28.7 µM; activity, negative = inhibition: at the top concentration
Procedure, shortened: (§1)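 P. falciparum-infected erythrocytes (0.3% parasitemia, 2.5% hematocrit) incubated with compound 72 h at 37 C, 5% CO2. Parasite DNA detected by SYBR Green after lysis, overnight at room temperature; normalised to 0.29 uM artemisinin and DMSO.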
Potency is the fitted concentration of half-maximal effect.

| SMILES | Potency | activity, negative = inhibition |
| --- | --- | --- |
| NC(=O)NNc1ccccc1 | inactive | – |
| COc1ccc2c(c1)C(=O)N(CCc1ccc(S(=O)(=O)NC(=O)NC3CCCCC3)cc1)C(=O)C2(C)C | – | 3.12% [at 12.8 µM] (inactive) |
| COc1ccc2[nH]c(S(=O)Cc3ncc(C)c(OC)c3C)nc2n1 (configuration not stated) | 11.2 µM (active) | – |
| CCn1cc(C(=O)O)c(=O)c2cnc(N3CCNCC3)nc21 | – | 14.3% [at 12.8 µM] (inactive) |
| O=C(O)COc1nn(Cc2ccccc2)c2ccccc12 | – | 0.448% (inactive) |
| O=C1O[C@H]([C@@H](O)CO)C(O)=C1O | – | 3% (inactive) |
| O=S(=O)(O)c1cc(I)c(O)c2ncccc12 | – | 0.846% (inactive) |
| CC1=C(CC(=O)O)c2cc(F)ccc2/C1=C\c1ccc(S(C)=O)cc1 (configuration not stated) | – | 1.08% (inactive) |
| CCOC(=O)c1ccc(O)cc1 | – | 7.05% (inactive) |
| O=C(O)c1ccccn1 | – | 4.58% (inactive) |
| Cc1cc(O)cc2c1O[C@](C)(CCC[C@H](C)CCC[C@H](C)CCCC(C)C)CC2 | – | 2.2% (inactive) |
| NCC(=O)CCC(=O)O | – | 3.16% (inactive) |
| CC(C)(C)C(=O)NCCCC(=O)O | – | 8.35% (inactive) |
| COc1cc2[nH]c(=O)[nH]c(=O)c2cc1OC | – | 4.99% [at 12.8 µM] (inactive) |
| CCC(=O)Nc1ccc(O)cc1 | – | 3.5% (inactive) |
| COc1ccc(Cl)cc1C(=O)NCCc1ccc(S(=O)(=O)NC(=O)NC2CCCCC2)cc1 | – | -2.99% (inactive) |
| O=C1NC(=O)[C@@]2(CCOc3ccc(F)cc32)N1 | – | 11.3% (inactive) |
| O=Cc1ccccc1C=O | – | 3.32% (inactive) |
| CC(O)CN(CCN(CC(C)O)CC(C)O)CC(C)O (configuration not stated) | – | 3.14% (inactive) |
| Cc1ccc(C(C)C)cc2c(C)ccc1-2 | – | -1.52% (inactive) |
| Nc1nc2c(ncn2CCC(CO)CO)c(=O)[nH]1 | – | -4.13% (inactive) |
| NCCNCCNCCN | – | 3.37% (inactive) |
| CC1(C)OC(=O)NC1=O | – | 5.56% (inactive) |
| CCCCN(CCCC)CCCOC(=O)c1ccc(N)cc1 | – | -8.98% [at 12.8 µM] (inactive) |
| O=C1c2c(O)cccc2Cc2cccc(O)c21 | – | 7.79% (inactive) |
| CCCOC(=O)c1ccccc1 | – | 2.06% (inactive) |
| CC12CCC(CC1)C(C)(C)O2 | – | 9.92% (inactive) |
| CC(=O)Nc1ccc(/C=N/NC(N)=S)cc1 | inactive | – |
| O=C1OC(OC(=O)c2cccnc2Nc2cccc(C(F)(F)F)c2)c2ccccc21 (configuration not stated) | – | -19% (inactive) |
| O=C1NS(=O)(=O)c2ccccc21 | – | 2.65% (inactive) |

test system: CP250; assay: as above; conditions: P. falciparum in erythrocytes, SYBR Green DNA, 72 h; series mostly up to 28.7 µM; activity, negative = inhibition: at the top concentration
Procedure, shortened: as §1

| SMILES | Potency | activity, negative = inhibition |
| --- | --- | --- |
| NC(=O)NNc1ccccc1 | inactive | – |
| O=C(O)[C@@H]1CSCN1 | – | -6.85% (inactive) |
| COc1ccc2c(c1)C(=O)N(CCc1ccc(S(=O)(=O)NC(=O)NC3CCCCC3)cc1)C(=O)C2(C)C | – | 6.75% [at 12.8 µM] (inactive) |
| CCCc1c(OCCCCc2nn[nH]n2)ccc(C(C)=O)c1O | – | -24.2% (inactive) |
| CCn1cc(C(=O)O)c(=O)c2cnc(N3CCNCC3)nc21 | – | 7.3% [at 12.8 µM] (inactive) |
| O=C(O)COc1nn(Cc2ccccc2)c2ccccc12 | – | 3.74% (inactive) |
| O=C1O[C@H]([C@@H](O)CO)C(O)=C1O | – | 7.68% (inactive) |
| O=S(=O)(O)c1cc(I)c(O)c2ncccc12 | – | -2.36% (inactive) |
| CC1=C(CC(=O)O)c2cc(F)ccc2/C1=C\c1ccc(S(C)=O)cc1 (configuration not stated) | – | -5.51% (inactive) |
| CCOC(=O)c1ccc(O)cc1 | – | 7.01% (inactive) |
| O=C(O)c1ccccn1 | – | 3.13% (inactive) |
| Cc1cc(O)cc2c1O[C@](C)(CCC[C@H](C)CCC[C@H](C)CCCC(C)C)CC2 | – | 11.2% (inactive) |
| NCC(=O)CCC(=O)O | – | 6.96% (inactive) |
| CC(C)(C)C(=O)NCCCC(=O)O | – | 8.57% (inactive) |
| COc1cc2[nH]c(=O)[nH]c(=O)c2cc1OC | – | 1.69% [at 12.8 µM] (inactive) |
| CCC(=O)Nc1ccc(O)cc1 | – | 1.16% (inactive) |

| SMILES | Potency | activity, negative = inhibition |
| --- | --- | --- |
| COc1ccc(Cl)cc1C(=O)NCCc1ccc(S(=O)(=O)NC(=O)NC2CCCCC2)cc1 | – | 7.66% (inactive) |
| O=C1NC(=O)[C@@]2(CCOc3ccc(F)cc32)N1 | – | 4.98% (inactive) |
| O=Cc1ccccc1C=O | – | -9.46% (inactive) |
| CC(O)CN(CCN(CC(C)O)CC(C)O)CC(C)O (configuration not stated) | – | 0.465% (inactive) |
| Cc1ccc(C(C)C)cc2c(C)ccc1-2 | – | -6.66% (inactive) |
| Nc1nc2c(ncn2CCC(CO)CO)c(=O)[nH]1 | – | 4.44% (inactive) |
| NCCNCCNCCN | – | 24.3% (inactive) |
| CC1(C)OC(=O)NC1=O | – | 11.2% (inactive) |
| CCCCN(CCCC)CCCOC(=O)c1ccc(N)cc1 | – | -2.17% [at 12.8 µM] (inactive) |
| O=C1c2c(O)cccc2Cc2cccc(O)c21 | – | 0.33% (inactive) |
| CCCOC(=O)c1ccccc1 | – | -4.57% (inactive) |
| CC12CCC(CC1)C(C)(C)O2 | – | 7.3% (inactive) |
| CC(=O)Nc1ccc(/C=N/NC(N)=S)cc1 | inactive | – |
| CC(C)(C)NCC(O)COc1ccc(NC(=O)NC2CCCCC2)cc1 (configuration not stated) | – | -0.613% (inactive) |
| O=C1OC(OC(=O)c2cccnc2Nc2cccc(C(F)(F)F)c2)c2ccccc21 (configuration not stated) | – | 4.02% (inactive) |
| O=C1NS(=O)(=O)c2ccccc21 | – | 5.77% (inactive) |
